# Compounds with a hit are over-represented: about 3.5% of the library has one in this group of screens.
# mHTT-CaM PPI inh: inhibitors of human mutant huntingtin-calmodulin interaction. P42858. AlphaScreen His-mHTT/GST-CaM binding, luminescence. inhibition, % at 15 µM. 190,000 tested, 3.6% active. AID 1671202;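 also: 0% = both proteins with DMSO and 100% = one protein alone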
# Pf apPOL inh: Pf-apPOL DNA polymerase inhibition; Recombinant Pf-apPOL, molecular beacon fluorescence, 1.5 h; inhibition, % at 10 µM; 210,000 tested, 0.25% active; AID 1794808
# Active calls of the source: *; i = inactive; . = no result given; + = active, no number. Rule as the data show it: active = inhibition above about 50%; inactive = the rest.
SMILES,mHTT-CaM PPI inh,Pf apPOL inh
COc1ccccc1C1CC(c2ccc(F)cc2)Nc2nc(N)nn21 (configuration not stated),62*,-3
COc1cccc(C(=O)Nc2ccccc2C(=O)NC(C)C)c1,-5,-9
O=C(Nc1cccc(NC(=O)c2cc3ccccc3o2)c1)c1ccccc1,14,70*
NS(=O)(=O)c1ccc(CN(C(=O)CCC(=O)O)C2CC(=O)N(c3ccccc3)C2=O)cc1 (configuration not stated),2,-4
CCN1CC2=C(OC(N)=C(C#N)C2c2cccs2)/C(=C/c2cccs2)C1 (configuration not stated),60*,.
COc1ccc(Br)cc1/C=c1\sc2nc3ccccc3n2c1=O,2,-3
CCCNC(=O)C1CC(=O)N(CCc2c[nH]c3ccc(Cl)cc23)C1 (configuration not stated),28,0
COc1ccc(OC)c(CNC(=O)C2CCc3sc(C(=O)N4CCOCC4)cc3C2)c1 (configuration not stated),4,-1
Cn1ccc2c(N3CCCCCC3)cc3c(c21)C1CCC3O1 (configuration not stated),66*,0
CCCN1CCN(c2nc(-c3cccc(C)c3)nnc2C)CC1,21,0
O=[N+]([O-])C(=C1NCCN1)C(=C(Cl)Cl)N1CCOCC1,-2,2
COc1ccc(NC(=O)c2c(NCc3ccccn3)sc3c2CCC3)cc1,59*,-17
CCCNC(=O)ON=C(N)c1cc(Cl)c(N)c(Cl)c1,.,-3
Cc1ccc(C(=O)N2CCC(CCNS(=O)(=O)c3ccccc3C)CC2)cc1,49,-1
O=C(O)CN1C(=O)/C(=C2/SC(N3CCOCC3)=NC2=O)c2cc(Br)ccc21,0,2
Cc1ccc(C2CC(c3ccc(F)cc3)n3nnnc3N2)cc1 (configuration not stated),0,7
CCOC(=O)N1CCC(NC(=O)c2coc(NC(=O)C3CC3)n2)CC1,-7,1
COc1cccc(C(=O)N2CCCC(C)(C(=O)NCc3ccc(C)cc3)C2)c1 (configuration not stated),14,-1
CN(CCCNC(=O)CC1CCN(C(=O)C2CCCCC2)CC1)C1CCCCC1,6,-9
O=C(Nc1ccccn1)c1cc(I)ccc1Cl,-3,-2
CCOc1ccc(C2C(=O)N(C3CCCCC3)CC(=O)N2Cc2ccccc2Cl)cc1OC (configuration not stated),58*,-7
Cc1[nH]c2ccc(Br)cc2c(=O)c1CN1CCOCC1,-1,-1
Cc1ccc(N2C(=O)C(C)SC23C(=O)Nc2ccccc23)cc1 (configuration not stated),1,2
CC(C)C(=O)Nc1cccc(I)c1,-1,8
Cc1ccc(C(=O)NC(NC(C)(C)C)C(Cl)(Cl)Cl)cc1 (configuration not stated),-13,-263
SMILES,mHTT-CaM PPI inh,Pf apPOL inh
COc1cc(/C=C2\SC(=Nc3ccccc3)NC2=O)cc(OC)c1OC,18,-16
O=C(Nc1cccc([N+](=O)[O-])c1)c1cc(S(=O)(=O)N2CCCCC2)ccc1Cl,12,-1
CCCCC[C@H](C)N1C[C@@H](COCc2ccccc2)Oc2cc(N3CCC[C@H]3CO)ccc2S1(=O)=O,14,-3
CCCC(=O)NC(c1ccc(C)cc1)c1cc(Cl)c2cccnc2c1O (configuration not stated),29,-1
O=C(COc1ccc(Br)cc1)Nc1ccccc1N1CCOCC1,-6,0
COc1ccc(C2=COC3(CCCN(C(=O)c4ccc(F)cc4)C3)C2)cc1 (configuration not stated),-4,-9
CCc1cccc(C)c1NC(=O)Cn1c(-c2nc(-c3ccccc3)no2)cccc1=O,-2,-2
OCCNCCOc1ccc(Br)cc1Cl,100*,-2
OCCNc1nc(NCCc2cccs2)nc2c1cnn2-c1ccc(F)cc1,56*,-5
COCC(=O)Nc1cc(OC)c(NC(=O)c2ccccc2)cc1OC,6,-1
COc1ccc(OC)c(CN2CCc3nc(Nc4ccc(F)cc4)ncc3C2)c1,61*,-2
COc1ccc(Cl)cc1NC(=O)N1CCN(Cc2nc(-c3ccco3)cs2)CC1,64*,7
COc1ccc(Nc2nc(-c3ccc(C)c(C)c3)cs2)cc1,31,4
N#Cc1c(N)nc2sc(C(=O)c3ccc(Cl)cc3)c(N)c2c1-c1ccc(O)cc1,83*,8
CCCCN1C(=O)C(C)(C(=O)NCc2ccc(Cl)cc2)Oc2cccnc21 (configuration not stated),-4,2
COc1cc(-c2nc3ccccn3c2N=Cc2cn[nH]c2-c2ccccc2)ccc1O,34,-9
O=C1OC(c2ccc(Oc3ccccc3)cc2)=C/C1=C\c1ccco1,78*,3
CC(C)CCN1CCCC(c2nc(-c3cnccn3)n[nH]2)C1 (configuration not stated),34,4
CCn1c(C2CCN(Cc3ccc(Cl)cc3)C2)nc2cccnc21 (configuration not stated),57*,-12
O=C(Nc1nc(NC(=O)c2ccccc2)n(-c2ccccc2)n1)c1ccccc1,89*,-3
CCN1CCN(c2ncc3c(n2)CCN(Cc2cccc(Cl)c2)C3)CC1,78*,1
COc1ccc(NC(=O)/C(=C/c2cccs2)NC(=O)c2cccs2)cc1,1,6
COc1cc(C(CCN2CCOCC2)c2c(OC)cc(OC)c3ccc(=O)oc23)cc(OC)c1OC (configuration not stated),29,-14
CN(C)c1ccc(CC2C(=O)Nc3ccccc32)cc1 (configuration not stated),.,6
O=C1NC(=O)/C(=C/c2ccc(Cl)cc2Cl)S1,2,0
SMILES,mHTT-CaM PPI inh,Pf apPOL inh
COc1ccccc1NC(=O)CN1CCC2(CC1)N=C(c1ccc(Cl)cc1)C(=O)N2,-8,0
COc1ccccc1CC(=O)N1CCCC1c1cccc(C)c1 (configuration not stated),4,2
COc1ccc(OC)c(C2CC(=O)Nc3n[nH]c(-c4ccccc4)c32)c1 (configuration not stated),94*,2
O=C(CN1CCc2ccccc2C1C(=O)N1CCCC1)N1CCC(Cc2ccccc2)CC1 (configuration not stated),68*,-9
CC1(CC(=O)Nc2ccccc2)NN=C(c2ccccc2)S1 (configuration not stated),73*,-2
Cc1ccc(O)c(N=C2C(=O)Nc3ccccc32)c1,56*,1
Cc1ccccc1C(=O)N1CCc2c(c(C(=O)NCc3ccccc3)nn2C)C1,11,-16
O=C(Nc1ccc(Cl)cc1)C1CCCN(c2nccnc2Oc2ccccc2)C1 (configuration not stated),3,-5
Cc1onc(-c2ccccc2Cl)c1C(=O)Nc1cccc2ccc(-n3ccnc3)nc12,43,6
CCc1ccc(S(=O)(=O)N2CCN(Cc3nc4ccccc4[nH]3)CC2)s1,100*,-52
CCCCCc1cc(=O)oc2c(C(CCN3CCCC3)c3ccc4c(c3)OCO4)c(OC)cc(OC)c12 (configuration not stated),100*,-25
CCCC(=O)N1CCCC1COc1ccc(C(=O)NC2CC2)cc1 (configuration not stated),-10,-8
CC1C(O)CCC1(C(=O)O)c1ccccc1 (configuration not stated),-6,-10
CCN(CCN(C)C)C(=O)c1noc2c1CCCC2,2,-4
COc1cc(C=C2Oc3cc(OC(=O)C(C)C)cc(C)c3C2=O)cc(OC)c1OC,-17,-11
COc1cccc(C2CC(=O)Nc3cc(C)c(C)cc32)c1OC (configuration not stated),100*,-17
Cc1ccc(CN2CCc3c(cc(C(=O)Nc4ccc(N5CCOCC5)cc4)n3C)C2)cc1,33,1
CCCC(=O)NC(c1ccc(Cl)cc1)c1ccc2cccnc2c1O (configuration not stated),99*,6
Cc1cc(I)cc2c1NC(C(=O)O)C1CC=CC21 (configuration not stated),-1,1
NS(=O)(=O)c1ccc2c(c1)C1C=CCC1C(c1cccc3ccccc13)N2 (configuration not stated),94*,.
